Assay outcomes: PubChem, National Center for Advancing Translational Sciences (NCATS)
NS1 inh = blocks influenza NS1 protein function; AID 2326; 270,000 tested, 0.4% active; Potency, µM (series often up to 46.1 µM), without a hit: at the highest dose activity, positive = more growth; note: potency is the fitted concentration of half-maximal effect; actives are rising curves; nearly all actives have a fitted effect of over 50% in size
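Read-out: OD600 growth recovery of NS1-expressing budding yeast. Cells grown overnight at 30C in -URA glucose medium, washed, resuspended and diluted 1:100 in 2% galactose assay medium, pH 6.0. Same strain lacking NS1 served as positive control.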
Pf growth 96h = P. falciparum growth inhibition at 96 hours; 320,000 tested, 6.9% active; AID 504834; P. falciparum luciferase reporter growth, 96 h; Potency, µM (titrated, usually from 28.7 µM), for inactives: at the top dose activity change, negative = inhibition, most hits filed as inhibitors; active = well fitted inhibition curve with a large enough effect; inconclusive = small, poorly fitted or top-dose-only effect, or another doubt; inactive = no such curve, though single readings can be large or run the other way; note: potency is the fitted concentration of half-maximal effect; % is set by controls: 0 for no effect and ±100 for the full control effect
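Parasite growth measured via integrated firefly luciferase reporter in P. falciparum. Infected erythrocytes at 2% hematocrit, 0.05% parasitemia final were treated 96 hours at 37 C under 5% CO2, and luminescence was read.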
Shiga inhibitor = inhibitors of Shiga toxin in Vero cells. Vero cells, Shiga toxin protein synthesis inhibition reporter. inhibition, % at 38.7 µM. 290,000 tested, 9.2% active. AID 2315; in the data active = inhibition mostly above about 28%, no sharp cut-off; inactive = mostly below about 43%; note: 0% is about no effect
Pf growth 48h = inhibits P. falciparum growth in the first generation, 48 h; P. falciparum luciferase growth in erythrocytes, 48 h; Potency, µM (doses to about 28.7 µM), without a hit: top-dose activity change, negative = inhibition, usual class: inhibitors; 310,000 tested, 5.9% active; AID 504832; active = well fitted inhibition curve with a large enough effect; inconclusive = small, poorly fitted or top-dose-only effect, or another doubt; inactive = no such curve, though single readings can be large or run the other way; note: potency is the fitted concentration of half-maximal effect; % is set by controls: 0 for no effect and ±100 for the full control effect
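Luciferase-expressing P. falciparum in infected erythrocytes (2% hematocrit, 0.1% parasitemia final) in RPMI 1640/0.5% Albumax were exposed to compound for 48 hours at 37 C, 5% CO2; growth read as luminescence.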
SARS PLpro yeast = blocks SARS-CoV papain-like protease in a yeast assay; 330,000 tested, 0.19% active; S. cerevisiae expressing SARS-CoV PLpro, growth rescue; AID 485353; Potency, µM (doses to about 32.9 µM), inactives show top-dose activity, positive = growth rescue, usual class: activators; note: potency is the fitted concentration of half-maximal effect; 0% is about no effect; nearly all actives have a fitted effect of over 55% in size
CHX counter = counter-screen for Shiga toxin inhibitors: cycloheximide protein synthesis inhibition; AID 2314; 300,000 tested, 12% active; cell reporter, cycloheximide protein synthesis inhibition counterscreen; max response, %; in the data active = max response mostly above about 13%, no sharp cut-off; inactive = mostly below about 14%; note: read at 38.3 µM for the half of the compounds with a filed dose; 0% is about no effect
The depositor's hits bear a star; ? = inconclusive; nt = no result given. A selection: hits, their analogues and other compounds. The true share with any hit is near 21%. Unless noted, calls come from the whole dose curve.

SMILES	NS1 inh	Pf growth 96h	Shiga inhibitor	Pf growth 48h	SARS PLpro yeast	CHX counter
CCC(=O)Nc1cccc(NC(=O)c2cccc([N+](=O)[O-])c2)c1	5.5%	61.1%	4.9	28.0%	-2.2%	12.2
Cc1ccc(OP(=O)(Nc2c(C)n(C)n(-c3ccccc3)c2=O)Oc2ccc(C)cc2)cc1	-10.2%	4.4%	-0.8	-20.8%	1.7%	-2.3
O=S1(=O)[C@H]2C[C@@H]3C=C[C@@]2(CN1Cc1cccc(F)c1)O3	14.0%	?	-6.2	-1.0%	14.6%	-1.4
CCOC(=O)c1c(C)[nH]c(C(=O)OCC(=O)Nc2sccc2C(N)=O)c1C	nt	?	nt	4.65µM*	0.1%	nt
C[N+]1(C)C2CC[C@H]1CC(OC(=O)[C@@H](CO)c1ccccc1)C2 (stereo partly specified)	-0.6%	-21.6%	nt	-10.1%	nt	nt
O=C(NCc1ccccc1)c1ccc(NC(=O)C2CCCO2)cc1 (stereo unspecified)	3.4%	?	-10.4	12.8%	-4.8%	1.9
CC(C)C(NC(=O)CSCc1ccc([N+](=O)[O-])cc1)C(C)C	-14.7%	18.5%	-7.4	?	-1.1%	0.7
Cc1nn(-c2ccc(Cl)cc2)c(=O)c2ccccc12	-0.8%	122.6%	98.0*	74.2%	-0.2%	48.4*
CC1(C)CSC(Nc2ccc(F)c(Cl)c2)=N1	?	0.0%	61.5	-0.9%	3.1%	18.8
CC(SCc1ccccc1)C(=O)N/N=C/c1ccc2c(c1)OCO2 (stereo unspecified)	-17.4%	-3.4%	23.5	-9.9%	3.2%	8.5
CC(=O)Nc1ccc(NC(=O)CSc2nc3ccccc3nc2N2CCC(C)CC2)cc1	9.6%	-1.6%	36.1	?	-0.9%	18.8*
CC(C)(C)C(=O)Nc1nnc(SCC(=O)NC2CCCC2)s1	2.9%	23.6%	13.1	7.8%	-0.1%	3.9
C/C(=N\NC(=O)c1cc(Br)ccc1O)c1cccc(NC(=O)c2ccccc2F)c1	-39.6%	5.3%	43.3*	2.6%	-10.2%	18.8
CCOC(=O)c1[nH]c(C)c(C(=O)OCC)c1C	-86.7%	44.7%	138.4*	nt	-6.7%	64.7*
Cc1ccc(NC(=O)c2cccc(S(=O)(=O)N3CCc4ccccc4C3)c2)nc1	nt	9.28µM*	nt	7.38µM*	3.8%	nt
CCOc1ccccc1N(C(C)=O)S(=O)(=O)c1ccc(Cl)cc1	-1.1%	3.9%	-7.5	-23.9%	-6.5%	0.4
S=c1[nH]nc(-c2ccc3ccccc3n2)n1-c1ccc(Cl)cc1	23.7%	0.586µM*	-3.0	6.9%	-3.3%	-0.7
CCN(CC(=O)N1CCCC1)S(=O)(=O)c1ccc2ccccc2c1	0.3%	-15.9%	-1.3	-10.3%	-8.9%	-1.8
O=C(O)c1cccc(Cn2cc(Cl)cn2)c1	-1.5%	25.5%	9.0	11.4%	-1.8%	-3.9
Cc1nnsc1-c1c(C(=O)Oc2ccccc2)c(C)nn1-c1ccccc1	-3.6%	13.1µM*	-13.8	9.28µM*	1.0%	1.2
C/C(=N\NC(=O)c1ccc(F)cc1)c1ccccn1	-59.7%	27.9%	97.5*	?	-3.9%	62.2*
CCOc1ccc(NC(=O)C(C)Sc2nnc(C)n2C)cc1 (stereo unspecified)	-5.7%	13.1µM*	15.4	7.0%	3.7%	-1.7
C=CCNC(=O)CSc1nnc(-c2ccncc2)n1CCc1ccccc1	0.9%	11.7µM*	-10.1	0.7%	2.6%	-1.0
Cc1occc1-c1nnc(-c2cc([N+](=O)[O-])cc([N+](=O)[O-])c2)o1	22.4%	29.1%	18.1	10.4µM*	-5.2%	11.1
O=C(NCCc1c[nH]c2ccccc12)c1cc([N+](=O)[O-])cc([N+](=O)[O-])c1	-2.1%	12.9%	-2.7	1.3%	0.1%	1.5
Cc1cc(C(=O)CSc2nnc(-c3ccc4c(c3)OCO4)o2)c(C)n1-c1ccc(F)cc1	?	?	25.5	0.8%	5.2%	7.1
Cc1oc(-c2cccc(C(F)(F)F)c2)nc1CN1CCC[C@H]1CO	7.2%	-2.4%	6.1	-3.3%	0.0%	4.4
COC(=O)C(CC(C)C)NC(=O)C(Cc1ccccc1)NC(=O)C1CCCN1C(=O)OC(C)(C)C (stereo unspecified)	3.2%	7.9%	-22.9	-10.4%	-1.4%	-1.4
COc1cc(-c2nnc(SCC3(c4ccccc4)OCCO3)o2)cc(OC)c1OC	-12.4%	5.22µM*	10.8	13.1µM*	0.6%	1.1
CC(C)c1nc(SCC(=O)c2ccccc2)c2c(=O)n(C)c(=O)n(C)c2n1	5.0%	16.2%	-3.6	8.0%	-1.0%	-3.6
